Columns and labels:
Test in all cases: log2 ratio of Biotin-Ahx-Ub-VS probe labelling (fragment/DMSO); higher = less target engagement (more negative = stronger competition), active = hit call of the paper (q ≤ 0.05, log2 ratio ≤ -1)
Details in all cases: compound concentration: 200 uM; treatment time: 3 h
USP34 = USP34 (UniProt Q70CQ2)
In short: (§1)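 Using Biotin-Ahx-Ub-VS at 0.5 µM final for 1 h, DUBs were labelled in HEK293T lysate (495 µg per sample) that had first been treated in triplicate with fragment at 200 µM or vehicle for 3 h. NeutrAvidin enrichment, LysC and trypsin digestion and diaPASEF LC-MS/MS followed. Spectronaut label-free quantities were global-median-normalised. Values are average log2 fragment/vehicle ratios by unpaired t-test, using proteins with ≥2 unique peptides.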

USP36 = target: T1, USP36 (UniProt Q9P275)
T1 sequence (whole entry): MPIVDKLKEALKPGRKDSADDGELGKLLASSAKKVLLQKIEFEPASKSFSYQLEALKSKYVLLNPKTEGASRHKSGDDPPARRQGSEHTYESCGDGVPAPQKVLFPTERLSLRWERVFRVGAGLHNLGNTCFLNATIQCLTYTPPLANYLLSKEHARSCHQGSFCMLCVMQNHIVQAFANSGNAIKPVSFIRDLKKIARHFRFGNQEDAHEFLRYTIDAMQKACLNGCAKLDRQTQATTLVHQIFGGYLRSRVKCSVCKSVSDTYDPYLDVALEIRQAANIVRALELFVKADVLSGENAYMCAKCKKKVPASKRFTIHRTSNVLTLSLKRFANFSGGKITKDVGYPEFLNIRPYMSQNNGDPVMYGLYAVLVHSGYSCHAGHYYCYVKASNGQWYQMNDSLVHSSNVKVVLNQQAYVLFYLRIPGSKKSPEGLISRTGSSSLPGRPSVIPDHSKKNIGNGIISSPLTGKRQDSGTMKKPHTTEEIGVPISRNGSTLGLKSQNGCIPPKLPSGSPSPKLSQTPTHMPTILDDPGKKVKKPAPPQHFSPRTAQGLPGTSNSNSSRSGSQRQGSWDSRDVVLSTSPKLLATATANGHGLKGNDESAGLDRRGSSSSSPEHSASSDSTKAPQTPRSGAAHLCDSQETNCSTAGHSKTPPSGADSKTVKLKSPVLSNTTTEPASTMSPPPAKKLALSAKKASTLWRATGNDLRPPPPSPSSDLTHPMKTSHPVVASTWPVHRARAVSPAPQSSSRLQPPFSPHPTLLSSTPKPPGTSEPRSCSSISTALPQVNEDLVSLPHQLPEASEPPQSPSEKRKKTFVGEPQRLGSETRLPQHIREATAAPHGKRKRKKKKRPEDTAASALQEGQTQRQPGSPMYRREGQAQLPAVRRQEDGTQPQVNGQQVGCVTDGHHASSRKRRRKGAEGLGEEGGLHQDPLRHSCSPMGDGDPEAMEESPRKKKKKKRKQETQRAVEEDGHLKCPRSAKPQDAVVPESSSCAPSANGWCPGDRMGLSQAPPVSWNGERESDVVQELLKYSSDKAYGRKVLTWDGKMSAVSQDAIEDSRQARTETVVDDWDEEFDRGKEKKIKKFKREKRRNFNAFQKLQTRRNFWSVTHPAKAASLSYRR
In short: as §1

USP38 = target: T2, USP38 (UniProt Q8NB14)
T2 sequence (whole entry): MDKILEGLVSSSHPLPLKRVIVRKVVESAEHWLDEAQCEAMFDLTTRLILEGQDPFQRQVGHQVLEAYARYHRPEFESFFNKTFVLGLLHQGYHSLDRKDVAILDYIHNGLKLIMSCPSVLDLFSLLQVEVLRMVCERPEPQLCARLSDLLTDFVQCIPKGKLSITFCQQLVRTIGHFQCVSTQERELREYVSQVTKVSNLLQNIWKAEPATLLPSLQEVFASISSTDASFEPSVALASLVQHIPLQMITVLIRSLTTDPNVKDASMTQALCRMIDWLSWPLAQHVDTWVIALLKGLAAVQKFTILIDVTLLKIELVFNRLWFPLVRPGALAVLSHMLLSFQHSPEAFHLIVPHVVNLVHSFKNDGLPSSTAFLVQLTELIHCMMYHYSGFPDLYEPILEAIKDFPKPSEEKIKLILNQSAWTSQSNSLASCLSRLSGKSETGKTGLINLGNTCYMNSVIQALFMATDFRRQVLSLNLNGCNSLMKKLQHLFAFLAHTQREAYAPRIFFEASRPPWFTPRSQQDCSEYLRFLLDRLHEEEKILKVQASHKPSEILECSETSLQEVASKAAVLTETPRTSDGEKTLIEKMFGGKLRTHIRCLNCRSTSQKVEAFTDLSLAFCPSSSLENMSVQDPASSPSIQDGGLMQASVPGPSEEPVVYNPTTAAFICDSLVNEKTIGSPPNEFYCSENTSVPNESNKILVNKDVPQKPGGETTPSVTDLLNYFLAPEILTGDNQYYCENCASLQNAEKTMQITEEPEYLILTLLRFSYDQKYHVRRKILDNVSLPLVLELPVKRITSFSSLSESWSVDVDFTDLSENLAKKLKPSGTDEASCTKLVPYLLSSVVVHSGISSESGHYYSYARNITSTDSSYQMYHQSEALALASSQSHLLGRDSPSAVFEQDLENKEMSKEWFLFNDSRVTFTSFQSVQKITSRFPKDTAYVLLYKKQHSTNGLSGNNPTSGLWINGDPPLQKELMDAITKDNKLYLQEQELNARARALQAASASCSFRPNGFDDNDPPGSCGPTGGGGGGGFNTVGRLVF
In short: as §1

USP39 = target: T3, USP39 (UniProt Q53GS9)
T3 sequence (whole entry): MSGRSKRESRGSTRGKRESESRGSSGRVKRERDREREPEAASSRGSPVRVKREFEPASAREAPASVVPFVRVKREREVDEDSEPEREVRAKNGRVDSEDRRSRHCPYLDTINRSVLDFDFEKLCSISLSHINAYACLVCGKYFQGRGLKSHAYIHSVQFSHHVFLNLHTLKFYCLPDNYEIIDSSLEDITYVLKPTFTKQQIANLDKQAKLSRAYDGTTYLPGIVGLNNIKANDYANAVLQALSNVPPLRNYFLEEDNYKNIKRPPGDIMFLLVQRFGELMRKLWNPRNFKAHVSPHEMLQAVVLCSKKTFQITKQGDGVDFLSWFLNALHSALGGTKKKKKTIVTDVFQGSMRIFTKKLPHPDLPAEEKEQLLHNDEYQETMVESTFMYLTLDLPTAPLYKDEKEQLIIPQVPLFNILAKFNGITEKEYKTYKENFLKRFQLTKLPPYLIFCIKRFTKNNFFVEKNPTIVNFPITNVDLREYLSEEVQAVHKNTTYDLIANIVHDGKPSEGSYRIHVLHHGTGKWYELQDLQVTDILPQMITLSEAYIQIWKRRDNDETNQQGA
In short: as §1

USP4 = target: T4, USP4 (UniProt Q13107)
T4 sequence (whole entry): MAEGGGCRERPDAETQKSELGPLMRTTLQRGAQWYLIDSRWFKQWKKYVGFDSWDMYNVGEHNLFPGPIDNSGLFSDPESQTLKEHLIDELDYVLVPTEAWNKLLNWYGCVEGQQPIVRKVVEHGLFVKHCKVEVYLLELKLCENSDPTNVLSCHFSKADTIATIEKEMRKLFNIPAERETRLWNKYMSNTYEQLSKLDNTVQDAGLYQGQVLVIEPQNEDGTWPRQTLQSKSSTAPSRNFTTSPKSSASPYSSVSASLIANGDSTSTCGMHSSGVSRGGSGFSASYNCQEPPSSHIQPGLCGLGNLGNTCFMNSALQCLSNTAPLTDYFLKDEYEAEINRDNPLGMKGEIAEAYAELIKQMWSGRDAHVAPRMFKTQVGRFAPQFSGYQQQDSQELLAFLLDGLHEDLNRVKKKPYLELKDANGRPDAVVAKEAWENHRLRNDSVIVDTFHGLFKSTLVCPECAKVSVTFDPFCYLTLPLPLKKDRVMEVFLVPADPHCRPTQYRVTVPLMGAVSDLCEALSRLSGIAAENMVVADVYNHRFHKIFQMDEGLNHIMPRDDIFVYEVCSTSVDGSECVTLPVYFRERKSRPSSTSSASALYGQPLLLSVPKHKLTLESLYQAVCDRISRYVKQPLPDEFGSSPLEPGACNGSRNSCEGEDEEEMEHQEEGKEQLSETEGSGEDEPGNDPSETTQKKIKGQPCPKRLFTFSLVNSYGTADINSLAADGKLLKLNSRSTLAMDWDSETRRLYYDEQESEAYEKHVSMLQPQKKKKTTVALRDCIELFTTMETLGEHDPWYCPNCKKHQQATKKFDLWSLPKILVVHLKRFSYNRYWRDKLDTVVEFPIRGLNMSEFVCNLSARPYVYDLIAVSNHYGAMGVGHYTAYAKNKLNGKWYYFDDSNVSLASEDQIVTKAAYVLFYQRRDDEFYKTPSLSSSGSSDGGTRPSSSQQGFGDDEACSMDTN
In short: as §1

Measured: log2 ratio of Biotin-Ahx-Ub-VS probe labelling

Sequence of USP34 (Q70CQ2 whole entry, the tested form may be a part): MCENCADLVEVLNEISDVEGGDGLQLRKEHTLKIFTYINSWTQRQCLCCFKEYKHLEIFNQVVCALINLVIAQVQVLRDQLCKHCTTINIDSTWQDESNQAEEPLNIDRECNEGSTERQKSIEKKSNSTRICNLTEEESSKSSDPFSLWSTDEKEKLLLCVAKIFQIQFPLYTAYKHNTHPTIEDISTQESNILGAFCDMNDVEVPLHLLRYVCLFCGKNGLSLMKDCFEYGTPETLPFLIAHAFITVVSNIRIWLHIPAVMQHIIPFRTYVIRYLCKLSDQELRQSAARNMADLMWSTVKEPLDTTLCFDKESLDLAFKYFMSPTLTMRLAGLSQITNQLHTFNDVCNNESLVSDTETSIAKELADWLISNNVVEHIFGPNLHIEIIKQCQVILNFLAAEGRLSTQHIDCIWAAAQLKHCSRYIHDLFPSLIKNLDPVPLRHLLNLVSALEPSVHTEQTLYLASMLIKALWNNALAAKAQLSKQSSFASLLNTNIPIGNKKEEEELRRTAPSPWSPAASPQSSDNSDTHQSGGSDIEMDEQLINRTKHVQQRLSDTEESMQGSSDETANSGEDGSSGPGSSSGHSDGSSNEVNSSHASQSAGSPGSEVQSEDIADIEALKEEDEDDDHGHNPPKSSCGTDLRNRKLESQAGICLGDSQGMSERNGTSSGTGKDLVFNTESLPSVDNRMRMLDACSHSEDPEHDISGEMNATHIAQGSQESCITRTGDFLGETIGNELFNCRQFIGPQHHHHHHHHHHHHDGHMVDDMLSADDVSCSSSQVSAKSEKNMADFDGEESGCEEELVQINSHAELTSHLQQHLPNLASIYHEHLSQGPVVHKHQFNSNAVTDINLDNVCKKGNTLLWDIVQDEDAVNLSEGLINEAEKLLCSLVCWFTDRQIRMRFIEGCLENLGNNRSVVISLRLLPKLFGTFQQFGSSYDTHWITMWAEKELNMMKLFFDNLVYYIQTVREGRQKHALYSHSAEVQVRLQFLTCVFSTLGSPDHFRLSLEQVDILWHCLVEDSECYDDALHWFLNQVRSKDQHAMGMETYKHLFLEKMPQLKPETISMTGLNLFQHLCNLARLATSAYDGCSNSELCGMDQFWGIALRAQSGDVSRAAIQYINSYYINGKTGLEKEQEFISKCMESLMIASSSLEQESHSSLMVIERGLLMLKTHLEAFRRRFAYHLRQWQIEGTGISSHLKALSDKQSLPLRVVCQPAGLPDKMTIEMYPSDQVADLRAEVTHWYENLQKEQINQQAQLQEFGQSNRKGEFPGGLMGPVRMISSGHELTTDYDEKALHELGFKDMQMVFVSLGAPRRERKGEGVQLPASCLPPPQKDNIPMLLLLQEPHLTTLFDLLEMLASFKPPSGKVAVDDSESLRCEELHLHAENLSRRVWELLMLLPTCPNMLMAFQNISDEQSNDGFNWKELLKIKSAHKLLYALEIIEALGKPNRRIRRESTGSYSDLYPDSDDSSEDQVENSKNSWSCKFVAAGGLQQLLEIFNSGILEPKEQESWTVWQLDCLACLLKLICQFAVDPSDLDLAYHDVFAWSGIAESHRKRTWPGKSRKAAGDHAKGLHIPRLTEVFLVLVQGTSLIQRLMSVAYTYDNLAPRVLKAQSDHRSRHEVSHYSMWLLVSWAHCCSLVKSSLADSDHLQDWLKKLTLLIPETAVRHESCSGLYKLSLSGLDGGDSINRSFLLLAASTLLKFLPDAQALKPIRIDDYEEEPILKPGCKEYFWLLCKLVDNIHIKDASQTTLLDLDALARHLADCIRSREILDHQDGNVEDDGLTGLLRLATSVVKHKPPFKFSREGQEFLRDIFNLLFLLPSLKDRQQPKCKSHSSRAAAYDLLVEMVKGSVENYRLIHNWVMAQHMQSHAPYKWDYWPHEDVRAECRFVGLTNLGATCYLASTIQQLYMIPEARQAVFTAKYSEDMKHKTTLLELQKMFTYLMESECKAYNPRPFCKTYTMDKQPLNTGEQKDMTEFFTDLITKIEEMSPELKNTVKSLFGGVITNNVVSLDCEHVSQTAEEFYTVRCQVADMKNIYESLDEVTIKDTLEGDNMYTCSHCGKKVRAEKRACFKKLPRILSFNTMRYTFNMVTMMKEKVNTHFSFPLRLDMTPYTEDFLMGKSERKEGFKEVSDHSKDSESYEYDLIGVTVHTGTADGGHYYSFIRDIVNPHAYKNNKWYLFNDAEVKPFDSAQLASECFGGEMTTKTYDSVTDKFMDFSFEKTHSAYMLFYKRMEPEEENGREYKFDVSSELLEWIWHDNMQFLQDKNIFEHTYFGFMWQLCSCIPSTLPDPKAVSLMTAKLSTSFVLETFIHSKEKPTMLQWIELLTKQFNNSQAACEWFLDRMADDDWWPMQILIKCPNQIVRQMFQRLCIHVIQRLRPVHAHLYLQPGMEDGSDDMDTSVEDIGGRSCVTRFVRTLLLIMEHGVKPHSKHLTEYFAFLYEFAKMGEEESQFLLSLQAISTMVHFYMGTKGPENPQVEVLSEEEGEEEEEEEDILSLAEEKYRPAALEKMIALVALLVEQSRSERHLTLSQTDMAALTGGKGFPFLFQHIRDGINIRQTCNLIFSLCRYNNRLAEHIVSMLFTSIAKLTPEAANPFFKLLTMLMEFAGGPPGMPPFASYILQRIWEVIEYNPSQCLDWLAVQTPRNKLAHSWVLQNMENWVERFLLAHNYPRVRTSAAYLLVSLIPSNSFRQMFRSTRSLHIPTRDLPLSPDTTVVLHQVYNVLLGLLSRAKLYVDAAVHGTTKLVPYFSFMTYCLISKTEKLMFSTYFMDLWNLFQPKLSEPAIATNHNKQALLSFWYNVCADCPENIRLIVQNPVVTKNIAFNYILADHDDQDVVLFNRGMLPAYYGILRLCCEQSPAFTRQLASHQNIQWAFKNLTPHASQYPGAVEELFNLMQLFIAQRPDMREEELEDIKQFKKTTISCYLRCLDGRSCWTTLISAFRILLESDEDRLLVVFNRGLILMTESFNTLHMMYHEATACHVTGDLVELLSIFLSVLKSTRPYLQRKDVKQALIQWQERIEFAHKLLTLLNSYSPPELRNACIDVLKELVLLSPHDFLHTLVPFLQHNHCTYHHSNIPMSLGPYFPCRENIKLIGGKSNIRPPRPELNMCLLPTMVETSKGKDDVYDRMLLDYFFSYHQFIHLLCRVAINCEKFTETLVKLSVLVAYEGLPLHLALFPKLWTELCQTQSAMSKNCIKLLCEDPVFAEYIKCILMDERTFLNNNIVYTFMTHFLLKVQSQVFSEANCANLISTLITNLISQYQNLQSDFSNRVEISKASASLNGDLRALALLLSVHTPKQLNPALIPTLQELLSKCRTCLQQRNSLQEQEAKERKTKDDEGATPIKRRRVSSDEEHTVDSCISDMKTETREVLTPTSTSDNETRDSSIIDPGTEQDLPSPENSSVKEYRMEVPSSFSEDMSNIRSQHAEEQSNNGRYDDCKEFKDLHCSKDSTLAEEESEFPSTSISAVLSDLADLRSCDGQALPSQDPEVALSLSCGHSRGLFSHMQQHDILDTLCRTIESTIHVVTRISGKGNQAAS

O=C(CCl)NC1CCN(C(=O)C2CCCCC2)CC1
inactive: USP34 0.0203 | USP36 -0.0678 | USP38 0.166 | USP39 0.187 | USP4 -0.0463

— the supplement of paper PMC11732987, “Enantioselective OTUD7B fragment discovery through chemoproteomics screening and high-throughput optimisation” (Communications Chemistry, 2025)
